# 697 NFkB inh – inhibitors of PMA/ionomycin-induced NF-kB reporter, 697 cells, primary screen, B-cell NF-kB inhibitor project, cell-based, luminescence, uHTS; hit rate 0.33% among 330,000; inhibition, % at 4 µM; 697 B-cell NF-kB luciferase reporter, 16 h; in the data active = inhibition above about 35%
# F508del corr – F508del CFTR correction, initial screen, CFBE line, single point; AID 720511, 2013; activity (quench increase), % at 7.58 µM; CFBE cells, YFP halide quenching; stimulated with forskolin plus potentiator P3; % fluorescence drop versus neutral controls; hit rate 0.36% among 350,000;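 active = mean added fluorescence quench of at least 8% versus neutral control, with both replicates also reaching 8%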;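 also: cells transiently co-express mutant CFTR-F508del with the halide-sensitive YFP; corrector assay measuring rescue of mutant channel to the surface after 24 h compound exposure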
# HIF activator – HIF pathway transcriptional activators, primary screen, cell-based, U2OS HRE-luciferase, luminescence | U2OS HRE-luciferase reporter; normalized: DMSO 0%, desferrioxamine 100% | activation, % at 7.5 µM (by protocol) | hit rate 0.32% among 300,000 | AID 1910, 2009;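 active = mean activation of at least 10% of the iron chelator positive control signal, with at least half of replicates also reaching 10%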
# Jurkat NFkB inh – inhibitors of induced NF-kB luciferase reporter, primary screen, TCR NF-kB activation inhibitor project, cell-based, luminescence, uHTS; Jurkat, PMA/ionomycin-induced NF-kB luciferase reporter; inhibition, % at 4 µM; hit rate 0.53% among 330,000; AID 435003, 2010; in the data active = inhibition above about 50%
# Jurkat NFkB conf – PMA/ionomycin-induced NF-kB reporter inhibitors, Jurkat retest, confirmation, T-cell NF-kB inhibitor project, cell-based, luminescence, single concentration; shares compounds with Jurkat NFkB inh; Jurkat NF-kB luciferase, 16 h; inhibition, % at 4 µM; hit rate 27% among 2,700; AID 435020, 2010;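 active = inhibition reaching about 45% at 4 µM in either replicate, limit read from the data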;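 also: plate controls were PMA/ionomycin stimulated DMSO wells for no effect and unstimulated DMSO wells for full effect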
# * = called active by the depositor; . = not tested or not shown. Hits are enriched below; roughly 0.93% of the tested compounds scored in any of these assays.
SMILES,697 NFkB inh,F508del corr,HIF activator,Jurkat NFkB inh,Jurkat NFkB conf
CNC[C@@H](CC1CCCCC1)NC[C@H](CC(C)C)NCCc1cccc(C(F)(F)F)c1,11.8,-2.1,-4.5,86.1*,45.2
COCC(=O)N1C[C@H]2[C@@H](c3ccccc31)[C@H](CO)N2C(=O)Nc1ccccc1Cl,.,-1.3,.,.,.
CCOC(=O)Cc1nn(C)c(=O)c2ccccc12,19.5,1.9,-0.4,-4.8,.
c1ccc(-c2cc(-c3ccccc3)on2)cc1,-205.8,0.7,2.1,-208.6,-150.9
CCC1CCc2sc(C(=O)NCC3CCCO3)cc2C1 (stereo not drawn),-65.8,1.4,.,-98.0,.
CO[C@H]1CN(C)C(=O)c2ccc(NS(C)(=O)=O)cc2OC[C@H](C)N(Cc2ccccc2)C[C@@H]1C,.,-1.0,.,.,.
CC(=O)Nc1cccc(NC(=O)CSc2ccc(-c3ccccn3)nn2)c1,9.1,1.4,3.0,20.7,.
O=C(C[C@H]1CC[C@@H](NC(=O)CCN2CCCCC2)[C@H](CO)O1)Nc1ccccc1,.,-3.4,.,.,.
Cc1cccc(N=Nc2ccc(O)c3ncccc23)c1,-78.6,.,2.4,89.6*,39.7
COc1cc(OC)c(/C=C2\C(=O)Nc3ccccc32)c(OC)c1,-10.4,1.2,.,55.9*,53.7*
CCCNC(=O)C(=O)Nc1ccc2c(c1)N(S(=O)(=O)c1cccs1)CCC2,-25.3,-0.9,3.1,45.4,.
O=C(C1CCCC1)N1CCCCN2[C@H](C1)[C@H](c1ccc(C#CC3CC3)cc1)[C@@H]2CO,.,-1.0,.,.,.
Cc1nc(Nc2nc3c(c(=O)[nH]2)CCC3)nc2ccccc12,-181.5,.,0.4,84.5*,57.1*
C[n+]1c2n(c3ccccc31)N=C(c1cc(C(C)(C)C)c(O)c(C(C)(C)C)c1)CS2,-7.9,.,0.2,52.1*,2.8
O=C(Nc1ccc(Cl)c(Cl)c1)c1ccccc1,-126.0,0.3,.,-188.0,-92.8
Cc1ccn2cc(-c3cccc(NC(=O)C(C)C)c3)nc2c1,-32.2,.,1.0,-25.3,.
COc1ccc(C(=O)N2C[C@H]3[C@@H](c4ccccc42)[C@@H](CO)N3Cc2ccc(Cl)cc2)cc1,.,1.8,.,.,.
CCN1[C@@H]2c3ccc(-c4cccc(F)c4)c(=O)n3C[C@@H]2[C@@H](CO)[C@@H]1C(=O)N(C)C,.,-3.7,.,.,.
O=C(C[C@@H]1CC[C@@H](NC(=O)Nc2ccc(F)cc2)[C@@H](CO)O1)NCc1ccccn1,.,3.4,.,.,.
COCC#Cc1cnc2c(c1)C(=O)N([C@@H](C)CO)C[C@@H](C)[C@@H](CN(C)C(=O)Nc1cccc(F)c1)O2,.,0.5,.,.,.
CN(C)CCCn1cnc2c(c1=N)C(c1ccccc1)c1ccc3ccccc3c1O2 (stereo not drawn),2.2,-0.2,1.9,86.8*,23.5
Cc1cc(C(C)(C)C)cc(C)c1C[n+]1ccc2ccccc2c1,19.5,.,0.5,77.1*,50.7*
CCOC(=O)c1ccc(Nc2nc(N)c3cc(OC)c(OC)cc3n2)cc1,30.2,.,-2.4,74.0*,89.7*
Cc1ccc(NC(=O)c2ccc(S(=O)(=O)N3CCCCC3)cc2)cc1,14.3,.,-0.6,11.1,.
CO[C@@H]1CN(C)C(=O)c2ccc(NC(=O)CC(F)(F)F)cc2OC[C@@H](C)N(C(=O)C2CC2)C[C@@H]1C,.,1.1,.,.,.
SMILES,697 NFkB inh,F508del corr,HIF activator,Jurkat NFkB inh,Jurkat NFkB conf
Cc1ccccc1-c1nnc(SCc2ccccc2F)o1,-188.2,.,2.8,-153.3,-74.3
COc1cc2c(cc1OC)C(C)N(C(=O)c1cc(C)on1)CC2 (stereo not drawn),21.3,6.6,0.5,64.3*,50.7*
CC(=O)c1cc(NC(=O)c2cccc(C(F)(F)F)c2)c(=O)oc1/C=C/N(C)C,-28.6,.,-0.7,-21.0,.
CCC(=O)NC(c1cccs1)c1cc([N+](=O)[O-])c2cccnc2c1O (stereo not drawn),-77.1,3.4,5.8,22.1,.
COc1ccc(-n2nnnc2-c2ccccc2)cc1,-77.1,.,0.2,52.8*,57.6*
COC(=O)CSc1nc2cc(OC)ccc2cc1C#N,-137.1,.,3.4,-165.8,-94.1
Cc1ccnc2c1ccc1cccnc12,-14.1,9.4*,.,69.3*,63.8*
COc1ccc2c3c([nH]c2c1)[C@@H](CO)NCC31CN(S(=O)(=O)c2ccccc2)C1,.,1.1,.,.,.
COc1ccc(C)cc1NC(=O)CSc1ccc(-c2sc(C)nc2C)nn1,-33.1,-0.2,0.5,51.2*,9.5
Cc1oc(-c2ccc(Cl)cc2)nc1CS(=O)CC(=O)NCCCN1CCN(Cc2ccccc2)CC1 (stereo not drawn),-8.7,1.1,0.3,64.5*,40.7
CC1=Nc2cc(C(=O)NCc3ccco3)ccc2Sc2ccc(C)cc21,7.2,.,-0.2,50.7*,17.9
Nc1ncc(-c2nnnn2-c2ccc(Cl)cc2)c(-c2ccc(Cl)cc2)n1,-28.3,.,-1.1,56.2*,21.5
COC(=O)C1=C(CN2CCCc3ccccc32)NC(=O)NC1c1ccc(F)cc1 (stereo not drawn),0.9,.,.,54.4*,78.8*
Cc1ccc(S(=O)(=O)Nc2ccc3c(c2)C(=O)N([C@@H](C)CO)C[C@H](C)[C@H](CN(C)Cc2ccc(C(F)(F)F)cc2)OCCCC[C@H](C)O3)cc1,.,4.3,.,.,.
O=C(Nc1ccc2c(c1)CCC2)c1cccc(OC(F)F)c1,-189.0,.,2.1,-193.2,-107.8
CCN(C(=O)CSc1nncn1-c1ccccc1)c1c(N)n(Cc2ccccc2)c(=O)[nH]c1=O,-5.5,0.2,0.0,2.4,.
CO[C@H]1CN(C)C(=O)c2ccc(NC(=O)CC(F)(F)F)cc2OC[C@H](C)N(C(C)=O)C[C@@H]1C,.,0.2,.,.,.
CC(C)C[C@@H]1NC(=O)[C@H]2C[C@@H](C(=O)NCc3ccc(F)cc3)[C@@H](c3cccc(OCCO)c3)N2C1=O,.,-1.0,.,.,.
N=c1ccn(Cc2cccc(Cl)c2)cc1,28.7,.,1.2,20.2,.
Clc1ccc2nc(-c3ccc(Br)s3)cn2c1,-150.8,.,2.9,-178.8,-100.0
C=CCNc1nc(-c2ccc3c(c2)OCCO3)cs1,-181.4,-0.4,1.1,-152.4,-8.1
COC(=O)C[C@H]1CC[C@H]2[C@H](COc3ccc(NC(=O)c4ccc(F)cc4)cc3C(=O)N2C)O1,.,2.3,.,.,.
COc1ccc(S(=O)(=O)Cc2ccc(C(=O)N3CCN(c4cccc(C)c4)C(C)C3)o2)cc1 (stereo not drawn),-49.3,9.3*,.,60.6*,20.8
COc1ccc2[nH]c3c(c2c1)CCNC3C1CC=C(C)CC1 (stereo not drawn),16.2,5.3,2.3,58.0*,-16.7
COc1ccc(C2C(C(=O)Nc3cc(OC)c(OC)c(OC)c3)c3ccccc3C(=O)N2C)cc1 (stereo not drawn),-70.0,-0.1,-0.6,75.2*,21.8
COc1ccc(NC(=O)Nc2ccc3c(c2)[C@@H]2C[C@@H](CC(=O)NCCc4ccccc4)O[C@@H](CO)[C@@H]2O3)cc1,.,-1.3,.,.,.

# Bioassay records as filed in PubChem.
